For 42 compounds, inhibition results are on record in PubChem BioAssay AID651687 (Broad Institute, 2012).

Values joined by “and” are separate entries in the source; they are usually repeats but may differ in a detail not shown here. Equal values may be shown once. The campaign covered roughly 350,000 compounds. About 600 (0.17%) were called active. The full list was thinned out, with actives kept by preference. Values without a mark were called inactive.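 How the source made its calls: active means every replicate shows inhibition of at least 40%; inconclusive means mean inhibition at least 40% but some replicate below; inactive means the rest.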

A short description of the test: inhibitors of PGC1a acetylation signal, primary screen, cell-based, U2OS, AlphaScreen, inhibitor mode (AID 651687).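 Further: 0% = neutral control wells and 100% = positive control wells.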 The settings on record: AlphaScreen anti-acetyl-lysine, at 15.6 µM, active compounds read high, with virally co-expressed GCN5 acetyltransferase. On the technique in general: In Alpha technology, singlet oxygen from a donor bead excites a nearby acceptor bead.
The term inhibition denotes the drop in the measured response relative to a control, in per cent. Consider `CCCN(C)C[C@H]1Oc2ncc(-c3ccccc3OC)cc2C(=O)N([C@H](C)CO)C[C@H]1C`, for which the inhibition is 7.87%.
Take `CCCNC(=O)C[C@H]1CC[C@@H]2[C@H](COC[C@H](O)CN2CC2CCCCC2)O1`: the inhibition is -2.1%.
For `COc1ccc(S(=O)(=O)Nc2ccc3c(c2)C(=O)N([C@H](C)CO)C[C@H](C)[C@@H](CN(C)Cc2ccccc2)OCCCC[C@@H](C)O3)cc1`, the inhibition is -2.9%.
Turning to `C[C@@H]1CN([C@H](C)CO)S(=O)(=O)c2ccc(C#CC3CCCC3)cc2O[C@@H]1CN(C)Cc1cccnc1`, the inhibition was -39.6%.
As for `Cc1ccc(S(=O)(=O)Nc2ccc3c(c2)C(=O)N([C@@H](C)CO)C[C@H](C)[C@@H](CN(C)Cc2ccc4c(c2)OCO4)O3)cc1`, the inhibition is 1.59%.
The result for `Cc1[nH]c2ccc(C(=O)N3CCN(C)CC3)cc2c1C` reads 1.27%; that for `N#Cc1ccc(-c2ccc3c(c2)[C@H]2[C@H](CCN2Cc2ccc4c(c2)OCO4)[C@@H](CO)N3)cc1`, -7%; that for `COc1ccc(S(=O)(=O)N(C)C[C@@H]2Oc3ccc(NC(=O)Cc4cn(C)c5ccccc45)cc3C(=O)N([C@H](C)CO)C[C@H]2C)cc1`, -8.14%.
For the compound `N#C[C@H]1[C@H](c2ccc(-c3cccc(F)c3)cc2)[C@@H](CO)N1C(=O)NC1CCCC1`, the inhibition was 4.29%.
As for `C[C@H](CO)N1C[C@H](C)[C@H](CN(C)Cc2ccccn2)Oc2ncc(C#CCc3ccccc3)cc2C1=O`, the inhibition is -0.518%.
Consider `O=C(Nc1ncccc1O)c1ccc(C(=O)c2ccccc2)cc1`, for which the inhibition is 5.14%.
In the case of `COc1ccc(-c2ccc3c(c2)[C@@H]2[C@@H](CCN2C(=O)c2cccc(F)c2)[C@H](CO)N3)cc1`, the inhibition is 6.58%.
As for `C[C@@H]1CN([C@H](C)CO)C(=O)c2cc(C#Cc3cccc(F)c3)cnc2O[C@H]1CN(C)Cc1ccccn1`, the inhibition is -11.1%.
As for `C[C@H]1CN([C@@H](C)CO)C(=O)c2cccc(NC(=O)Nc3ccccc3)c2O[C@H]1CN(C)S(=O)(=O)c1ccc(F)cc1`, the inhibition was -3.23%.
The result for `COc1ccc2c3c(n(C)c2c1)[C@@H](CO)N(C(=O)CN1CCOCC1)CC31CCN(C(=O)C2CC2)CC1` reads 5.01%; that for `C[C@@H](NC(=O)C[C@@H]1CC[C@@H]2[C@H](COC[C@@H](O)CN2C(=O)Nc2cccc(F)c2)O1)c1ccccc1`, 0.238%; that for `CCCNC(=O)N[C@H]1C=C[C@@H](CC(=O)NC2CCCCC2)O[C@H]1CO`, -18.5%.
The result for `O=C(C1CC1)N1CC(=O)N2[C@H](CO)[C@@H](c3ccc(-c4ccccc4F)cc3)[C@@H]2C1` reads 6.24%.
For `Cc1cc2c(c(=O)n1C)C(C(C)C)C(C#N)=C(N)O2` (configuration not stated), the inhibition is 8.23%.
The value for `Cc1ccc(S(=O)(=O)N[C@@H]2CC[C@@H](CCn3cc(C(C)C)nn3)O[C@H]2CO)cc1` was -5.62%.
With `CN1c2ccc(C#Cc3ccccc3F)cc2[C@@H]2[C@@H](CCN2C(=O)Cc2cccnc2)[C@H]1CO`, the inhibition was -8.75%.
Regarding `NC(=O)N/N=C\c1cccs1`, the inhibition was 76.7% (active).
Regarding `COCC(=O)Nc1ccc2c(c1)OC[C@@H](C)N(C(=O)c1cnccn1)C[C@H](C)[C@@H](OC)CN(C)C2=O`, the inhibition is -1.16%.
The value for `CO[C@H]1CN(C)C(=O)c2ccc(NC(=O)C3CC3)cc2OC[C@H](C)N(Cc2ccncc2)C[C@@H]1C` was -7.97%.
The result for `C/C(=C\c1ccccc1)C1NC(=O)c2c(sc3c2CCCC3)N1` (configuration not stated) reads 6.29%.
Take `CN(C)CC(=O)Nc1ccc2c(c1)[C@H]1C[C@H](CC(=O)NCc3ccc4c(c3)OCO4)O[C@@H](CO)[C@H]1O2`: the inhibition was -4.35%.
The result for `C[C@@H]1CN([C@H](C)CO)C(=O)c2cccc(NS(=O)(=O)c3cn(C)cn3)c2O[C@@H]1CN(C)Cc1ccc(C(F)(F)F)cc1` reads -1.87%.
For `CC(C)NC(=O)N(C)C[C@H]1OCCCC[C@H](C)Oc2ccc(NS(=O)(=O)c3cccs3)cc2C(=O)N([C@H](C)CO)C[C@@H]1C`, the inhibition is -3.81%.
The value for `O=C(c1cccnc1)N1C[C@H]2[C@@H](c3ccccc31)[C@H](CO)N2C(=O)C1CC1` was 8.96%.
Take `C[C@@H]1CN([C@H](C)CO)S(=O)(=O)c2ccc(-c3ccc(C(=O)N(C)C)cc3)cc2O[C@@H]1CN(C)C(=O)Nc1ccccc1F`: the inhibition is -11.4%.
The result for `CC/C(=N\NC(=O)c1ccccc1Cl)c1ccc(Br)s1` reads 82.8% (active); that for `O=C(Cc1ccccc1)N1CC[C@H]2[C@H](CO)Nc3ccc(-c4ccccc4F)cc3[C@H]21`, -17.2%.
The result for `CO[C@H]1CN(C)C(=O)c2ccc(NC(=O)NC(C)C)cc2OC[C@@H](C)N(C(=O)CN(C)C)C[C@H]1C` reads 9.74%.
On to `O=C(C[C@@H]1C=C[C@@H](NS(=O)(=O)c2ccc(F)cc2)[C@@H](CO)O1)NCCN1CCCCC1`, for which the inhibition is 4.96%.
The value for `CCCN(C)C[C@@H]1OCCCC[C@@H](C)Oc2ccc(NC(=O)Nc3ccc(C(F)(F)F)cc3)cc2C(=O)N([C@H](C)CO)C[C@H]1C` was -1.97%; that for `COc1cc(NC(=O)c2cncc(-c3ccc(C#N)cc3)c2)cc(C(=O)Nc2cccc(C(F)(F)F)c2)c1` was 4.55% and 7.38%.
The value for `COc1ccc(S(=O)(=O)N(C)C[C@H]2Oc3ccc(NS(C)(=O)=O)cc3C(=O)N([C@H](C)CO)C[C@H]2C)cc1` was -5.85%.
On to `C[C@@H]1CCCCO[C@H](CN(C)C(=O)Nc2ccccc2)[C@H](C)CN([C@H](C)CO)C(=O)c2cc(N(C)C)ccc2O1`, for which the inhibition is 0.535%.
The result for `COc1ccc(-c2ccc(CCC(=O)O)n2-c2ccc(O)cc2)cc1` reads 1.05%; that for `O=C(C[C@@H]1C[C@@H]2c3cc(NC(=O)Nc4ccccc4F)ccc3O[C@@H]2[C@@H](CO)O1)NCCc1ccccc1`, 9.83%.
As to `CCOc1ccccc1CN1CCN(C2CCC2)CC1CCO` (configuration not stated), the inhibition is 74.8% (active).
For `COc1ccc(NC(=O)N2CC[C@@H]3[C@@H](CO)N(C)c4ccc(-c5cccc(F)c5)cc4[C@@H]32)cc1`, the inhibition was 10.2%.
